Source: PubChem (National Center for Advancing Translational Sciences (NCATS))
This is a sample that favours compounds with a hit; in the whole collection about 20% have one here.
Shiga inhibitor = Shiga toxin inhibition | 290,000 tested, 9.2% active | inhibition, % at 38.7 µM | AID 2315 | Vero cells, Shiga toxin protein synthesis inhibition reporter; in the data active = inhibition mostly above about 28%, no sharp cut-off; inactive = mostly below about 43%; also: 0% is about no effect
Pf growth 96h = P. falciparum growth inhibition at 96 hours. P. falciparum luciferase reporter growth, 96 h. Potency, µM (highest dose often 28.7 µM), for inactives: at the top dose activity change, negative = inhibition, usual class: inhibitors. 320,000 tested, 6.9% active; also: potency is read from the fitted curve at half-maximal effect; % is scaled to controls: 0 for no effect and ±100 for the full control effect
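Compounds incubated with erythrocytes infected by luciferase-expressing P. falciparum (2% hematocrit, 0.05% parasitemia final) for 96 hours, 37 C in 5% CO2. Growth inhibition scored as decreased luciferase luminescence.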
CHX counter-1 = affects cycloheximide protein synthesis inhibition readout, counter-screen | cell reporter, cycloheximide protein synthesis inhibition counterscreen | AID 2314 | max response, % | 300,000 tested, 12% active; in the data active = max response mostly above about 13%, no sharp cut-off; inactive = mostly below about 14%; also: read at 38.3 µM for the half of the compounds with a filed dose; 0% is about no effect
HCMV antiviral = inhibitors of human cytomegalovirus. HFF cells, HCMV-luciferase reporter, 72 h; hits give low values. activity change, negative = inhibition, % at 57.5 µM. 410,000 tested, 4.5% active; in the data active = activity change below about -60%; inconclusive = no clear call, values can overlap the other calls; inactive = above about -39%; also: % is scaled to controls: 0 for no effect and ±100 for the full control effect
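Steps: HFFs plated, 16 h 37C; compounds added; HCMV-luciferase added to MOI 1 PFU/cell; 72 h 37C; OneGlo reagent, 5 min room temperature; luminescence read, normalized to controls.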
Pf growth 48h = inhibits P. falciparum growth in the first generation, 48 h; P. falciparum luciferase growth in erythrocytes, 48 h; Potency, µM (top dose mostly 28.7 µM), for the others: at the top dose activity change, negative = inhibition, most hits filed as inhibitors; 310,000 tested, 5.9% active; AID 504832; also: potency is read from the fitted curve at half-maximal effect; % is scaled to controls: 0 for no effect and ±100 for the full control effect
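First compound was added to culture medium, then infected red cells at 0.1% parasitemia and 2% hematocrit (final). After incubation at 37 C under 5% CO2, luciferase detection reagent was dispensed and light output recorded.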
CHX counter-2 = protein synthesis counter-screen activity for Shiga toxin hits. shares compounds with Shiga inhibitor. Cycloheximide counterscreen, protein synthesis reporter, Shiga toxin assay. Potency, µM (series often up to 38.3 µM), without a hit: at the highest dose activity (activation), most hits filed as activators. 510 tested, 3% active; calls by dose curve; also: potency is read from the fitted curve at half-maximal effect; 0% is about no effect
An asterisk follows results filed as active; ? = inconclusive; nt = no result shown. Unless noted, calls follow the shape of the dose curve; as a rule, active = well fitted inhibition curve with a large enough effect; inconclusive = small, poorly fitted or top-dose-only effect, or another doubt; inactive = no such curve, though single readings can be large or run the other way.

SMILES	Shiga inhibitor	Pf growth 96h	CHX counter-1	HCMV antiviral	Pf growth 48h	CHX counter-2
O=C(Nc1ccccc1F)c1ccncc1	-11	-6%	-1	7	20%	nt
CCCc1nnc(SCC(=O)N2CCCCC2C)n1CCOC (stereo not drawn)	6	?	-3	0	10%	nt
Cc1ccc2c(c1)N(CC(=O)N1CCCC1)C(=O)CO2	35*	24%	3	8	27%	-1%
CCOC(=O)N1CCN(S(=O)(=O)c2ccc(C(=O)NNc3nc4c(C)cc(C)cc4s3)cc2)CC1	43*	?	5	-104*	?	-5%
CCc1ccc(C(=O)c2oc3nc(C)cc(C)c3c2N)cc1	51*	-22%	16	86	?	?
COc1cccc(/C=C/C(=O)c2cccc([N+](=O)[O-])c2)c1	51*	25%	7	37	9%	0%
CCOc1ncccc1C(=O)Nc1c(C)n(C)n(-c2ccccc2)c1=O	32*	25%	9	-7	-4%	4%
CCN(CC)S(=O)(=O)c1ccc(C(=O)NCCc2ccccn2)cc1	45*	21%	11	-25	-9%	3%
O=C1NC[C@H](CCCCN2C[C@H](Cc3ccc(O)cc3)N(Cc3ccccc3)C(=O)C2=O)N(CCc2ccc(O)cc2)C1=O	nt	nt	nt	-6	nt	nt
CCn1c(NCc2cccs2)nc2ccccc21	26	?	10	-4	-10%	nt
CCOc1cc(/C=C(\C#N)C(=O)Nc2ccccc2[N+](=O)[O-])ccc1OCc1cccc2ccccc12	23	52%	9	nt	33%	nt
OCC1OC(Oc2c(Br)cc(Br)cc2Br)C(O)C(O)C1O (stereo not drawn)	nt	nt	nt	-19	nt	nt
COc1ccc(C(C)(C)C)cc1NC(=O)CN1C(=O)C(=O)N(Cc2ccco2)C1=O	nt	?	nt	-7	?	nt
CC(C)CCNC(=O)C1(C)CCN1Cc1ccc(-c2ccccn2)cc1 (stereo not drawn)	nt	nt	nt	-13	nt	nt
CCOc1ccc(CN2CCN(Cc3cc4ccccc4o3)CC2CCO)cc1 (stereo not drawn)	nt	?	8	37	-26%	-1%
Cc1cc(OCC(=O)NCc2ccccn2)cc(C)c1Br	47*	?	2	nt	14%	6%
COc1ccc2c(c1)-c1nc(NC(=O)c3cccc(Br)c3)sc1CC2	nt	nt	nt	-19	nt	nt
O=C(CCCCCNc1nc(=S)[nH]c2ccccc12)NCc1ccccc1Cl	-10	?	-1	-39	?	nt
COc1ccc(N2CCN(C(=O)Cc3ccc(Br)cc3)CC2)cc1	-3	3%	-1	7	?	nt
O=C(Nc1ncc2c(n1)-c1ccccc1CC2)c1cccc(Cl)c1	33*	28%	2	?	9%	?
CCc1nc2ccccc2c(=O)n1NCCc1ccccc1	49*	-38%	-1	-2	-20%	4%
O=C1ON=C(c2ccccc2)/C1=C/c1ccc(OS(=O)(=O)c2ccccc2)cc1	29*	32%	8	-32	15%	0%
CCc1ccc(NC(=O)c2cnc(N3CCN(c4ccccn4)CC3)c3ccccc23)cc1	50*	13µM*	13	-19	?	2%
CN(C)C(CNC(=O)c1cccc(S(=O)(=O)NCc2ccccc2)c1)c1ccco1 (stereo not drawn)	nt	-24%	nt	-8	?	nt
CCOC(=O)N1CCN(C(=O)CCC(=O)c2ccc(OCC)cc2)CC1	41*	-9%	1	-28	-10%	-1%
SMILES	Shiga inhibitor	Pf growth 96h	CHX counter-1	HCMV antiviral	Pf growth 48h	CHX counter-2
COc1ccc(/C=C/c2nnc(NC(=O)CSc3ccc(Cl)cc3)s2)cc1	37*	-10%	8	-6	19%	?
Cc1ccc(/C(O)=C2\C(=O)C(=O)N(c3cc(C)on3)C2c2cccc(Br)c2)cc1 (stereo not drawn)	39*	143%	2	31	2%	-3%
Cc1nn(C2CCCCC2)c(N)c1-c1ccccc1	33*	?	-2	22	7%	3%
CC(Oc1ccc(F)cc1Br)c1nc2ccccc2c(=O)[nH]1 (stereo not drawn)	71*	?	-2	14	9.3µM*	?
COc1ccc(C2C(C#N)=C(C)NC3=C2C(=O)CC(C)(C)C3)c(OC)c1 (stereo not drawn)	43*	-17%	-3	nt	-28%	-2%
Cc1cnc(NC(=O)c2c(Cl)cnn2C)s1	40*	10%	6	3	28%	1%
